According to PubChem BioAssay (Tox21):
Results filed as inconclusive are left out. The source made the active and inactive calls. Unless noted, calls come from the whole dose curve; as a rule, active = well fitted curve in the direction sought with a large enough effect in the repeat runs; inconclusive = weak or mixed curves; inactive = no such curve, though single readings can be large; an effect the other way counts as inactive or inconclusive. Positions of bridges follow the written chain, without caps; N, C: chain ends. Non-standard residues stand in square brackets, D forms with d. Residues, ends and D or L forms follow the SMILES beside them. hArg = N=C(N)NCCCC[C@H](N)C(=O)O; Mpa = O=C(O)CCS

Experiments:
[1] = qHTS assay to identify small molecule antagonists of the vitamin D receptor (VDR) signaling pathway - cell viability counter screen (AID 743225); note: nearly all actives have a fitted effect of over 50% in size
Summary of the method: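 Viability counter screen run in the same wells as the beta-lactamase reporter assay: HEK 293T VDR-UAS-bla cells, 16 h compound exposure at 37C with 3 nM (final) 1-alpha,25-dihydroxyvitamin D3. CellTiter-Glo luminescence, 30 min, room temperature.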

[2] = qHTS assay to identify small molecule agonists of the NFkB signaling pathway (AID 1159509; active = well fitted curve in the direction sought with a large enough effect in the signal ratio in the repeat runs, not every such curve was filed as active; the % refers to the signal ratio; note: series mostly up to about 61 µM)
Summary of the method: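 Pathway activation was measured in ME-180 cells stably expressing beta-lactamase under NF-kB response element control. Substrate cleavage was read as the 460/530 nm emission shift after 5 hr compound incubation.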

[3] = qHTS assay to identify small molecule agonists of the NFkB signaling pathway - cell viability counter screen (AID 1159515; calls by dose curve; note: series mostly up to about 61 µM; nearly all actives have a fitted effect of over 55% in size)
Summary of the method: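 Read by CellTiter-Glo luminescence (30 min, room temperature) in the wells also used for the beta-lactamase FRET read. ME-180 NFkB-bla cells at 2,000 per well were plated overnight, then exposed to compound for 5 hr at 37 C.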

[4] = qHTS assay to identify small molecule agonists of the endoplasmic reticulum stress response signaling pathway (AID 1159516; active = well fitted activation curve with a large enough effect in the signal ratio in the repeat runs, not every such curve was filed as active; the % refers to the signal ratio)
Summary of the method: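 Ratiometric FRET readout (405 nm excitation; 460 and 530 nm emission) of a beta-lactamase gene driven by the ER stress response element, after 2 hr substrate loading. HeLa ESRE-bla cells were seeded overnight and treated with compounds for only 5 hr at 37 C.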

[5] = qHTS assay to identify small molecule agonists of the endoplasmic reticulum stress response signaling pathway - cell viability counter screen (AID 1159517; calls by dose curve; note: series mostly up to about 61 µM; nearly all actives have a fitted effect of over 50% in size)
Summary of the method: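 In parallel with the ESRE reporter read, cytotoxicity was scored by CellTiter-Glo luminescence (30 min, room temperature) on HeLa ESRE-bla cells dosed for 5 hr.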

[6] = qHTS assay to identify small molecule antagonists of the retinoid-related orphan receptor gamma (ROR-gamma) signaling pathway - cell viability counter screen (AID 1159520); note: nearly all actives have a fitted effect of over 50% in size
Summary of the method: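 Tet-on ROR gamma CHO cells were given compounds for 2 hr, then doxycycline hyclate at 1 uM final, and incubated 16 hr at 37 C. Viability was measured as ATP content by CellTiter-Glo luminescence.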

[7] = molecular target: Nuclear receptor ROR-gamma (Homo sapiens) (UniProt P51449); experiment: qHTS assay to identify small molecule antagonists of the retinoid-related orphan receptor gamma (ROR-gamma) signaling pathway (AID 1159521;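 note: CHO cells with doxycycline inducible ROR-gamma driving an RORE luciferase reporter; top concentration of the series differs between compounds; nearly all actives have a fitted effect of over 50% in size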)
Summary of the method: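 Luminescence readout (ONE-Glo, 30 min RT) after 16 h doxycycline induction; loss of signal scored as antagonism. CHO cells with TET-inducible RORγ and RORE-LUC reporter; compounds added 2 h before 1 uM final doxycycline.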

[8] = qHTS assay to identify small molecule agonists of the AP-1 signaling pathway - cell viability counter screen (AID 1159525; calls by dose curve; note: nearly all actives have a fitted effect of over 55% in size)
Summary of the method: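 Same-well cytotoxicity counter screen of the Tox21 10K library in ME-180 cells. The readout is ATP-dependent luminescence after 5 h compound treatment. Data are normalised to DMSO and tetra n-octyl ammonium bromide controls.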

[9] = qHTS assay to identify small molecule agonists of the AP-1 signaling pathway (AID 1159526; calls by dose curve)
[10] = molecular target: Retinoic acid receptor RXR-alpha (Homo sapiens) (UniProt P19793); experiment: qHTS assay to identify small molecule agonists of the RXR signaling pathway (AID 1159527; calls by dose curve; note: nearly all actives have a fitted effect of over 35% in size)
Sequence of Retinoic acid receptor RXR-alpha (Homo sapiens) (P19793 whole entry, looked up): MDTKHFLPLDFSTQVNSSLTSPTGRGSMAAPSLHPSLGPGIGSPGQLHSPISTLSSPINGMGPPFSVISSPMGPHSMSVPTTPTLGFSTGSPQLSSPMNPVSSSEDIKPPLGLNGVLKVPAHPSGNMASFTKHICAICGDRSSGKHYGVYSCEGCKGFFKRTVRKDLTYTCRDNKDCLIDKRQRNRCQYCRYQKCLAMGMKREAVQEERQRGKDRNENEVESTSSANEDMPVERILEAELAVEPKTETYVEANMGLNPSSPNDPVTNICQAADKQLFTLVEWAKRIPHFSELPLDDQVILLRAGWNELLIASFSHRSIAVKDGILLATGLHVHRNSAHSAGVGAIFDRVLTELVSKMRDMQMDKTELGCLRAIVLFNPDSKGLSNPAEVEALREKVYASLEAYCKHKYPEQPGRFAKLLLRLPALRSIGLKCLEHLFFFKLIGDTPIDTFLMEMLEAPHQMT
Summary of the method: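 Agonist mode; 9-cis retinoic acid positive control. HEK 293T UAS-bla reporter cells, 2% charcoal-stripped FBS, 16 hr compound exposure at 37 C/5% CO2. LiveBLAzer B/G FRET substrate 2 hr RT; ex 405, em 460/530 nm.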

[11] = qHTS assay to identify small molecule agonists of the RXR signaling pathway - cell viability counter screen (AID 1159529)
Summary of the method: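 Luminescence from CellTiter-Glo (30 min, RT) measured viability in the same wells as the beta-lactamase reporter readout. Cells: GeneBLAzer RXR-alpha HEK 293T, 2% charcoal-stripped FBS. Compound exposure 16 hr, 37 C.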

[12] = qHTS assay to identify small molecule antagonists of the retinoid acid receptor (RAR) signaling pathway - cell viability counter screen (AID 1159551); note: nearly all actives have a fitted effect of over 35% in size
Summary of the method: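 Cytotoxicity counter screen: ATP content quantified by CellTiter-Glo luminescence in C3RL4 cells treated 6 hr at 37 C with compound and retinol (1 uM final). Cells plated at 1,000/well and cultured overnight before dosing.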

[13] = qHTS assay to identify small molecule antagonists of the retinoic acid receptor (RAR) signaling pathway (AID 1159552; note: nearly all actives have a fitted effect of over 50% in size)
Summary of the method: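 Luminescence from a RARE luciferase reporter in C3RL4 cells served as read-out. Cells received compounds together with 1 uM final retinol and incubated 6 hr at 37 C before detection reagent was added for 30 min at room temperature.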

[14] = qHTS assay to identify small molecule agonists of the retinoic acid receptor (RAR) signaling pathway (AID 1159553)
Summary of the method: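 Luminescence was measured 30 min after luciferase reagent addition at room temperature. Before that, C3RL4 reporter cells (1,000 per well, plated overnight) were treated with compound for 6 hr at 37 C and 5% CO2.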

[15] = qHTS assay to identify small molecule antagonists of the estrogen related receptor (ERR) signaling pathway from Tox21 library - cell viability counter screen (AID 1224834); note: nearly all actives have a fitted effect of over 30% in size
Summary of the method: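 CellTiter-Fluor fluorescence, read after 30 min at 37 C, measures viability of ERR cells. Cells plated at 2,000/well and incubated 6 h before pin-tool compound addition, then exposed 17.5 hours at 37 C.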

[16] = molecular target: Luciferin 4-monooxygenase (Photinus pyralis) (UniProt P08659); experiment: qHTS assay to identify small molecule inhibitors of firefly luciferase (AID 1224835); note: series mostly up to about 120 µM; nearly all actives have a fitted effect of over 25% in size
Sequence of Luciferin 4-monooxygenase (Photinus pyralis) (P08659 whole entry, looked up): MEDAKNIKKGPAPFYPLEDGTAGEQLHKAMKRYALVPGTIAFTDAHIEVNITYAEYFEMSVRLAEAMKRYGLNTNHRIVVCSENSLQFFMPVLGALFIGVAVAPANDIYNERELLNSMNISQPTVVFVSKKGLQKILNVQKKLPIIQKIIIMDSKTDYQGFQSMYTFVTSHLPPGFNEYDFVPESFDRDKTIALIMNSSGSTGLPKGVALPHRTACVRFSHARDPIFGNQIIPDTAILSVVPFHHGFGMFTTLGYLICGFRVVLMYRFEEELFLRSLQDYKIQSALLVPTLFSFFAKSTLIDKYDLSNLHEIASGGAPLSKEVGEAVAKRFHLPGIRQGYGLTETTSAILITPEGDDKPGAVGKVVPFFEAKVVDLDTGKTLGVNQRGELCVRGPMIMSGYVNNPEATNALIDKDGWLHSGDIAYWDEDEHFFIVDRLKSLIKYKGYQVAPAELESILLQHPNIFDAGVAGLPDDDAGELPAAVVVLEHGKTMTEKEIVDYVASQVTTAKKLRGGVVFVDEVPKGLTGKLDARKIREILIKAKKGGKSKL
Summary of the method: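 Biochemical qHTS: compounds run as interplate titrations against purified firefly enzyme, with D-luciferin and ATP each at its KM concentration. Light output recorded by CCD imaging.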

[17] = qHTS assay to identify small molecule agonists of the constitutive androstane receptor (CAR) signaling pathway - cell viability counter screen (AID 1224836); note: series mostly up to about 92 µM; nearly all actives have a fitted effect of over 45% in size
Summary of the method: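 Viability read-out: CellTiter-Fluor fluorescence after 23 h compound exposure at 37 C/5% CO2 in double-stable HepG2-CYP2B6-hCAR cells, with PK11195 present at 0.75 uM final; compounds tested in 15-point titration.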

[18] = qHTS assay to identify small molecule antagonists of the constitutive androstane receptor (CAR) signaling pathway - cell viability counter screen (AID 1224837); note: series mostly up to about 92 µM; nearly all actives have a fitted effect of over 45% in size
Summary of the method: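 Cytotoxicity counter-screen: CellTiter-Fluor fluorescence after 23 h compound exposure (15-point qHTS) in double-stable HepG2-CYP2B6-hCAR cells, with 50 nM CITCO added.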

[19] = molecular target: Nuclear receptor subfamily 1 group I member 3 (Homo sapiens) (UniProt Q14994); experiment: qHTS assay to identify small molecule antagonists of the constitutive androstane receptor (CAR) signaling pathway (AID 1224838);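 note: HepG2 cells stably expressing hCAR with CYP2B6 luciferase reporter stimulated by CITCO; nearly all actives have a fitted effect of over 40% in size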
Sequence of Nuclear receptor subfamily 1 group I member 3 (Homo sapiens) (Q14994 whole entry, looked up): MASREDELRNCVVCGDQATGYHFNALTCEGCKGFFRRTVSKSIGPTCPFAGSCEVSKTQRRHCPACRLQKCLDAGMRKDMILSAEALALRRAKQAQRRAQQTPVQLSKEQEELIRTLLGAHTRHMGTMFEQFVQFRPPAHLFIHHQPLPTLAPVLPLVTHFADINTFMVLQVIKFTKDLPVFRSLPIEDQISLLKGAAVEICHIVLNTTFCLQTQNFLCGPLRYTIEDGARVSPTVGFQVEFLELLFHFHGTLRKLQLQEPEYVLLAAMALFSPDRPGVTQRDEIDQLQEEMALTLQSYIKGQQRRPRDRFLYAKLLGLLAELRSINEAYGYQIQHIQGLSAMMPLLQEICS
Summary of the method: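 Antagonism measured as luciferase signal (ONE-Glo, 30 min, room temperature) in CAR-stimulated cells: HepG2-CYP2B6-hCAR double-stable line exposed 24 hr at 37 C to compound in a 15-point series plus 50 nM CITCO.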

[20] = molecular target: Nuclear receptor subfamily 1 group I member 3 (Homo sapiens) (UniProt Q14994); experiment: qHTS assay to identify small molecule agonists of the constitutive androstane receptor (CAR) signaling pathway (AID 1224839);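 note: HepG2 cells stably carrying human CAR and a CYP2B6 luciferase reporter; series mostly up to about 92 µM; nearly all actives have a fitted effect of over 15% in size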
Summary of the method: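 Luminescence read-out (ONE-Glo, 30 min, room temperature) from double-stable HepG2-CYP2B6-hCAR cells exposed 24 h to 15-point compound series in presence of 0.75 uM PK11195 final.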

Measured: Potency

NC(=O)[C@@H]1CSSCCC(=O)N[C@@H](CCCCN=C(N)N)C(=O)NCC(=O)N[C@@H](CC(=O)O)C(=O)N[C@@H](Cc2c[nH]c3ccccc23)C(=O)N2CCC[C@H]2C(=O)N1 ([Mpa][hArg]GDWPC-NH2; disulfide 1-7)
inactive: all assays above

CCCCCCCCCOC(=O)CCCCC(=O)OCCCCCCC
inactive: all assays above

CC(O)COC(C)(C)C (stereo not given)
inactive: all assays above

CO/N=C(/C(=O)N[C@@H]1C(=O)N2C(C(=O)[O-])=C(C[n+]3ccn4ncccc43)CS[C@H]12)c1nsc(N)n1
inactive: all assays above

O=C(O)CSCC(=O)NC1CCSC1=O (stereo not given)
inactive: all assays above

C=CCOC(=O)CCCCCC
inactive: all assays above

COc1cc2c(cc1OC)CN(C(=O)[C@H](C)N[C@@H](CCc1ccccc1)C(=O)O)[C@H](C(=O)O)C2
inactive: all assays above
